Among the data in PubChem BioAssay (NCI) are growth values, retold here.

Molecules are shown by their SMILES. The panel holds about 83,000 compounds, 20% with a hit somewhere; the sample as a whole holds those more often.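 For each line, cells grew in 96-well plates with the test compound present at a single concentration for 48 hours.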 Values without a mark were called inactive. Calls of active or inactive are those of the source. Rule for the calls: active = growth percent below 10; inactive = the rest.

The subject of this assay is MDA-MB-468 breast. Description: NCI-60 one-dose screen, 48 h (100 = growth as untreated, 0 = no growth, -100 = all killed). Conditions: 10 µM unless noted.
Take `c1ccc(C(c2nc3ncncc3[nH]2)N2CSc3nc4ncncc4n3C2)cc1` (stereo not drawn): the growth is 7.36% (active).
As for `O=C(Cc1ccc(/C=C/C(=O)c2ncc[nH]2)cc1)Nc1ccc(Cl)cc1`, the figure is 9.49% (active); as for `COc1ccc(-c2nnc(COc3ccc(Cl)cc3Cl)o2)cc1OC`, 71.9%; as for `Cc1cc2c(-c3nc4ccccn4c3N)c(O)c(O)cc2c(O)c1-c1c(C)cc2c(-c3nc4ccccn4c3N)c(O)c(O)cc2c1O`, -2.1% (active).
Turning to `Oc1c(C(Nc2ccccc2)c2ccccc2)ccc2cccnc12` (stereo not drawn), the growth is 17.8%.
As for `COc1nc2c(c(=O)n1C)CN(c1ccccc1)C(=O)C(C)N2` (stereo not drawn), the figure is 86.3%.
In the case of `CN1CCN(C(=S)SCCCCOc2cc(=O)oc3ccccc23)CC1` it was 56.3%; in that of `COc1ccc(-c2nc3sccn3c2/C=C/C(=O)c2cc(F)cc(F)c2)cc1`, 85.8%; in that of `CCOC(=O)NNC(=S)Nc1ccccc1`, 97.7%.
As for `CN1C[C@@H](c2ccc(Cl)cc2)[C@]2(NC(=S)N(c3ccc(F)c(Cl)c3)C2=O)[C@@]12C(=O)NC1C=CC(Cl)=C[C@H]12` (stereo partly drawn), the growth was 48.8%.
As for `Cc1ccccc1/C=C/C(=O)c1cccc(OCCCOc2cccc(C(=O)/C=C/c3ccccc3C)c2)c1`, the figure is 108% [3 µM]; as for `CN1CCN(Cc2ccc(NC(=O)c3cncc(C#Cc4cnc5ccc(NCCO)nn45)c3)cc2C(F)(F)F)CC1`, -55.5% (active); as for `CO[C@@]12[C@@H]3NC3CN1C1=C(C(=O)C(N)=C(C)C1=O)[C@@H]2COC(N)=O` (stereo partly drawn), -14.1% (active).
